Positions of bridges follow the written chain, without caps; N, C: chain ends. Non-standard residues stand in square brackets, D forms with d. Residues, ends and D or L forms follow the SMILES beside them. ξ: configuration not given here. *: point of attachment. Octanoyl(6-Me) = CCC(C)CCCCC(=O)*; ξThr(3R) = C[C@@H](O)C(N)C(=O)O; dDab = NCC[C@@H](N)C(=O)O; Dab = NCC[C@H](N)C(=O)O

The assay in a line: qHTS profiling of the MIPE4 collection as inhibitors of Plasmodium falciparum (3D7) proliferation (AID 743344).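 Note: scaled between DMSO vehicle wells and 0.29 µM artemisinin as full inhibition.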 The settings on record: P. falciparum 3D7 in erythrocytes, SYBR Green DNA fluorescence, 72 h; at 28.5 µM unless noted. Summed up:
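Parasite DNA was quantified by SYBR Green I fluorescence (ex 485, em 535 nm) after overnight lysis in saponin/Triton buffer at room temperature. Cultures at 0.3% parasitemia and 2.5% hematocrit were first exposed to compound for 72 h at 37 C; signals were normalised to artemisinin (0.29 uM) and vehicle wells.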
Take `CCC(C)CCCCC(=O)N[C@@H](CCN)C(=O)NC(C(=O)N[C@H](CCN)C(=O)N[C@@H]1CCNC(=O)C([C@@H](C)O)NC(=O)[C@@H](CCN)NC(=O)[C@@H](CCN)NC(=O)[C@@H](CC(C)C)NC(=O)[C@H](Cc2ccccc2)NC(=O)[C@H](CCN)NC1=O)[C@@H](C)O` (stereo partly drawn) ({Octanoyl(6-Me)}-[Dab][ξThr(3R)][dDab][dDab][Dab]F[dL][dDab][dDab][ξThr(3R)]; lactam 4-C): the parasite growth, % of DMSO control is 407%.
Regarding `CC(C)(O)Cn1c(NC(=O)c2ccc(-c3cn[nH]c3)s2)nc2cc(CN3CCOCC3)ccc21`, the parasite growth, % of DMSO control was 6.03%.
On to `CCNC(=O)c1cc2c(-c3cc(OCCN4CCCC4)c(Cl)cc3Cl)nc(N)nc2s1`, for which the parasite growth, % of DMSO control came out at 10.8%.
`Cc1cc(Nc2ncc3c(n2)N(C)C(=O)N(c2cc(NC(=O)c4cccc(C(F)(F)F)c4)ccc2C)C3)n(C)n1` returned a parasite growth, % of DMSO control of 7.35%.
As for `COc1cc(N2CCC(C(N)=O)CC2)ccc1Nc1nc(N)c(Cl)c(Nc2ccccc2S(=O)(=O)C(C)C)n1`, the parasite growth, % of DMSO control is 38.7%.
Regarding `OC[C@H]1OC(O)C[C@@H](O)[C@H]1O` (stereo partly specified), the parasite growth, % of DMSO control came out at 96.9%.
Under `COc1ccc(C=Cc2cc(OC)c(OC)c(OC)c2)cc1NC(=O)[C@H](N)CO` stands 75.4%; under `COc1cc2c(cc1O)CCC1C2CC[C@@]2(C)C1CC[C@@H]2O` (stereo partly specified), 79.6%; under `CCc1ccc(C(=O)Nc2cc(CN3CCN(C)CC3)cc(C(F)(F)F)c2)cc1C#Cc1cnc2ccnn2c1`, 5.7%.
For the compound `CC(=O)O[C@@]12CO[C@H]1C[C@H](O)[C@@]1(C)C(=O)[C@H](O)C3=C(C)[C@@H](OC(=O)C(O)[C@@H](NC(=O)OC(C)(C)C)c4ccccc4)C[C@@](O)([C@@H](OC(=O)c4ccccc4)[C@@H]21)C3(C)C` (stereo partly specified), the parasite growth, % of DMSO control was determined as 5.89%.
Next, `CN[C@H]1[C@@H](O)[C@@H]2O[C@@H]3O[C@H](C)CC(=O)[C@]3(O)O[C@@H]2[C@@H](NC)[C@H]1O`: 6.52%; `COc1cc2c(Nc3ccc(Cl)c(Cl)c3F)ncnc2cc1OCC1C[C@@H]2CN(C)C[C@H]2C1`: 6.7%.
Under `COc1ccc(CCC(=O)c2c(O)cc(O[C@@H]3O[C@H](CO)[C@@H](O)[C@H](O)[C@@H]3O[C@@H]3O[C@@H](C)[C@H](O)[C@@H](O)[C@@H]3O)cc2O)cc1O` stands 6.07%.
Consider `N#Cc1c(C2CCNCC2)cc(-c2c(O)cccc2OCC2CC2)nc1N`, for which the parasite growth, % of DMSO control is 12%.
In turn, `CC[C@]12C=CCN3CC[C@@]4(c5cc([C@@]6(C(=O)OC)C[C@H]7C[C@@H](C(C)(F)F)CN(Cc8c6[nH]c6ccccc86)C7)c(OC)cc5N(C)[C@H]4[C@@](O)(C(=O)OC)[C@H]1OC(C)=O)[C@@H]32` had a parasite growth, % of DMSO control of 17%.
The compound `Cn1cc(C=CC(=O)c2cccc(F)c2)cc1C=CC(=O)NO` displayed a parasite growth, % of DMSO control of 69.1%.
For the compound `CC1(C)O[C@@H]2C[C@H]3[C@@H]4CCC5=CC(=O)C=C[C@]5(C)[C@@H]4[C@@H](O)C[C@]3(C)[C@]2(C(=O)CO)O1`, the parasite growth, % of DMSO control worked out at 7.1%.
In turn, `O=C1NC(O)CCN1[C@@H]1O[C@H](CO)[C@H](O)[C@H]1O` (stereo partly specified) gave a parasite growth, % of DMSO control of 98.9%.
Take `NC(=O)Nc1sc(-c2ccc(F)cc2)cc1C(N)=O`: the parasite growth, % of DMSO control worked out at 6.58%.
For the compound `C[C@H](NC(=O)[C@@H](O)c1cc(F)cc(F)c1)C(=O)N[C@@H]1C(=O)N(C)c2ccccc2-c2ccccc21`, the parasite growth, % of DMSO control came to 11%.
Consider `COc1ccc(C(C)=O)c(O)c1`, for which the parasite growth, % of DMSO control stood at 86.4%.
With `C=C1C(=CC=C2CCC[C@]3(C)[C@@H]([C@H](C)CCCC(C)(C)O)CC[C@@H]23)C[C@@H](O)C[C@@H]1O`, the parasite growth, % of DMSO control is 15.5%.
Under `CC(=O)OCC(=O)[C@@]1(O)CC[C@H]2[C@@H]3CCC4=CC(=O)CC[C@]4(C)[C@@H]3C(=O)C[C@@]21C` stands 68.4%; under `C[C@@H](NCc1cc2ccccc2[nH]1)c1cccc2ccccc12`, 41.8%; under `C=C1CCC2[C@](C)(CO)C(O)CC[C@]2(C)C1CC=C1C(=O)OCC1O` (stereo partly specified), 94.9% [at 57.5 µM].
Regarding `O=C1NCCc2[nH]c(-c3ccncc3)cc21`, the parasite growth, % of DMSO control is 23.6%.
For `CCOC(=O)C1=C(C)NC(=S)NC1c1cccc(O)c1` (stereo unspecified), the parasite growth, % of DMSO control came to 90.7%.
In the case of `CC(C)(O)CC[C@@H](O)[C@](C)(O)[C@H]1CC[C@@]2(O)C3=CC(=O)[C@@H]4C[C@@H](O)[C@@H](O)C[C@]4(C)[C@@H]3CC[C@]12C`, the parasite growth, % of DMSO control stood at 385%.
For the compound `CC(C)[C@H](CO)Nc1nc(Nc2cccc(Cl)c2)c2ncn(C(C)C)c2n1`, the parasite growth, % of DMSO control came to 8.7%.
Take `O=C1c2c(O)cccc2[C@@H]([C@@H]2O[C@H](CO)[C@@H](O)[C@H](O)[C@H]2O)c2cc(CO)cc(O)c21`: the parasite growth, % of DMSO control amounted to 96.2%.
The compound `Nc1cccc2c1C(=O)N(C1CCC(=O)NC1=O)C2=O` (stereo unspecified) registered a parasite growth, % of DMSO control of 97.4%.
`C[C@H](CCC(=O)O)[C@H]1CCC2C3C[C@H](O)[C@@H]4C[C@H](O)CC[C@]4(C)C3CC[C@@]21C` (stereo partly specified) returned a parasite growth, % of DMSO control of 79.8%.
Consider `Cc1cnc(Nc2ccc(CN3CCOCC3)cc2)nc1Nc1cccc(S(=O)(=O)NC(C)(C)C)c1`, for which the parasite growth, % of DMSO control is 4.59%.
Under `CCOc1cc2c(c(F)c1OCC)C(=N)N(CC(=O)c1cc(N3CCOCC3)c(OC)c(C(C)(C)C)c1)C2` stands 5.53%.
`CC(=CC(=O)Nc1ccccc1C(=O)O)c1ccc2ccccc2c1` yielded a parasite growth, % of DMSO control of 383%.
With `c1cncc(CN2CCC(n3ncc4c(N5CCOCC5)nc(-c5ccc6[nH]ccc6c5)nc43)CC2)c1`, the parasite growth, % of DMSO control was 4.76%.

The values are drawn from PubChem BioAssay (NCATS).
